In the supplement of paper PMC13380429 one finds morphology score and SARS-CoV-2 infection rate data, which are given here for 30 compounds.

The test system of assay [1] is Vero E6 infected with SARS-CoV-2. Kind of assay: morphology score (similarity to uninfected cells); higher = more like uninfected cells. The note with it: 24 h.
For assay [2] the test system is unchanged. Kind of assay: SARS-CoV-2 infection rate relative to infected DMSO; higher = more infection, active = 60 or less. The note with it: 24 h.

With `Cn1c(CNc2ccc(C(=N)N)cc2)nc2cc(C(=O)N(CCC(=O)O)c3ccccn3)ccc21` [dabigatran] (10 µM), the morphology score in assay [1] was 0.269. Besides, the SARS-CoV-2 infection rate in assay [2] was 96% (inactive).

Consider `CCc1cccc(CC)c1NC(=O)N1Cc2[nH]nc(NC(=O)c3ccc(N4CCN(C)CC4)cc3)c2C1` (10 µM), for which the morphology score in assay [1] was 0.108. For the same compound, the SARS-CoV-2 infection rate in assay [2] was 113% (inactive).

Turning to `CCOc1cc2ncc(C#N)c(Nc3ccc(OCc4cccc(F)c4)c(Cl)c3)c2cc1NC(=O)/C=C/CN(C)C` (10 µM), the morphology score in assay [1] is -0.202. The SARS-CoV-2 infection rate in assay [2] is 99.5% (inactive).

In assay [1], `O=C(O)CCC/C=C\C[C@@H]1[C@@H](/C=C/[C@@H](O)COc2cccc(Cl)c2)[C@H](O)C[C@@H]1O` (racemic) [cloprostenol-(+/-)] (10 µM) registered a morphology score of -0.0265. The SARS-CoV-2 infection rate in assay [2] is 110% (inactive).

`CCOC(=O)[N-]c1c[n+](N2CCOCC2)no1` [molsidomine] (10 µM) registered a morphology score in assay [1] of 0.0533. Besides, the SARS-CoV-2 infection rate in assay [2] was 102% (inactive).

`C=C1C[C@@]2(O)O[C@@]3(C[C@H]2C(C)C)[C@@H](C)CC[C@@H]13` [curcumol] (10 µM) had a morphology score in assay [1] of 0.157. In addition, the SARS-CoV-2 infection rate in assay [2] was 106% (inactive).

In assay [1], `CC(C)Cc1ccc(C(C)C(=O)O)cc1` (stereo not given) [ibuprofen] (10 µM) displayed a morphology score of 0.0447. In assay [2], the SARS-CoV-2 infection rate was 108% (inactive).

Compound `Oc1ccc(Nc2nc(-c3ccc(Cl)cc3)cs2)cc1` (10 µM) yielded a morphology score in assay [1] of 0.129. In addition, the SARS-CoV-2 infection rate in assay [2] was 106% (inactive).

Turning to `Cc1nc2n(c(=O)c1CCN1CCC(c3noc4cc(F)ccc34)CC1)CCCC2O` (stereo not given) [paliperidone] (10 µM), in assay [1], the morphology score is 0.08. In addition, the SARS-CoV-2 infection rate in assay [2] is 108% (inactive).

The compound `COc1cccc2c1C(=O)c1c(O)c3c(c(O)c1C2=O)C[C@@](O)(/C(CO)=N/NC(=O)CCCCCN1C(=O)C=CC1=O)C[C@@H]3O[C@H]1C[C@H](N)[C@H](O)[C@H](C)O1` [aldoxorubicin] (0.833333 µM) had a morphology score in assay [1] of -0.0766. Further, the SARS-CoV-2 infection rate in assay [2] was 109% (inactive).

As for `CCOC(=O)c1cc(C#N)c(N2CCC(C(=O)NS(=O)(=O)Cc3ccccc3)CC2)nc1C` (10 µM), the morphology score in assay [1] came out at 0.128. Moreover, the SARS-CoV-2 infection rate in assay [2] is 108% (inactive).

`CC(C)=CCC/C(C)=C/CNCCNC1C2CC3CC(C2)CC1C3` (stereo not given) (10 µM) showed a morphology score in assay [1] of 0.122. The SARS-CoV-2 infection rate in assay [2] is 94.5% (inactive).

Consider `C[C@H](NC[C@H](O)CP(=O)(O)CC1CCCCC1)c1ccc(Cl)c(Cl)c1` (10 µM), for which, in assay [1], the morphology score is -0.206. Moreover, the SARS-CoV-2 infection rate in assay [2] was 114% (inactive).

In assay [1], `Cc1cc(NC(=O)Nc2ccc(F)c(F)c2)n(-c2ccccc2)n1` (10 µM) returned a morphology score of 0.105. The SARS-CoV-2 infection rate in assay [2] is 102% (inactive).

Compound `CCCCCCCCCCCCCCCCCCCCCC(=O)O` (10 µM) came in with a morphology score in assay [1] of 0.0564. For the same compound, the SARS-CoV-2 infection rate in assay [2] was 108% (inactive).

Turning to `CCCC(O)C(CC)CO` (stereo not given) [2-ethyl-1,3-hexanediol] (0.833333 µM), in assay [1], the morphology score is -0.095. Moreover, the SARS-CoV-2 infection rate in assay [2] was 116% (inactive).

`c1nc2c(NC3CCCCC3)nc(Nc3ccc(N4CCOCC4)cc3)nc2[nH]1` [reversine] (10 µM) had a morphology score in assay [1] of -0.11. The SARS-CoV-2 infection rate in assay [2] was 106% (inactive).

The compound `Cc1nnc2n1-c1sc(CCC(=O)N3CCOCC3)cc1C(c1ccccc1Cl)=NC2` [apafant] (10 µM) gave a morphology score in assay [1] of -0.0825. Moreover, in assay [2], the SARS-CoV-2 infection rate was 112% (inactive).

In turn, `COc1ccc(CN2CCN(C(c3ccc(F)cc3)c3ccc(F)cc3)CC2)c(OC)c1OC` [lomerizine] (10 µM) came in with a morphology score in assay [1] of 0.0043. Besides, the SARS-CoV-2 infection rate in assay [2] is 108% (inactive).

In assay [1], `Cc1nn(C)c2nc(NNC(=O)Nc3cc(Cl)nc(Cl)c3)cc(C(C)C)c12` (10 µM) returned a morphology score of 0.0785. Besides, in assay [2], the SARS-CoV-2 infection rate is 108% (inactive).

`Cn1cc(-c2cnc3ccc4ccc(CS(=O)(=O)NCc5ccccn5)cc4c(=O)c3c2)cn1` (10 µM): the morphology score in assay [1] worked out at 0.0342. Also, the SARS-CoV-2 infection rate in assay [2] is 106% (inactive).

Consider `Cc1ccc(C(=O)N(CCCN)[C@@H](c2nc3cc(Cl)ccc3c(=O)n2Cc2ccccc2)C(C)C)cc1` [ispinesib] (0.833333 µM), for which, in assay [1], the morphology score is -0.37. Besides, the SARS-CoV-2 infection rate in assay [2] is 110% (inactive).

In assay [1], `CC(CCc1ccc(O)cc1)NCCc1ccc(O)c(O)c1` (stereo not given) [dobutamine] (10 µM) registered a morphology score of -0.179. The SARS-CoV-2 infection rate in assay [2] was 113% (inactive).

Regarding `CC(C)[C@H]1CC[C@H](C(=O)N[C@H](Cc2ccccc2)C(=O)O)CC1` [nateglinide] (10 µM), the morphology score in assay [1] worked out at 0.0232. The SARS-CoV-2 infection rate in assay [2] is 94.5% (inactive).

`CC(=O)Nc1cccc2c1c(Sc1ccc(Cl)cc1)c(C)n2CC(=O)O` (10 µM) gave a morphology score in assay [1] of 0.187. The SARS-CoV-2 infection rate in assay [2] is 97% (inactive).

In assay [1], `Cc1cc(Nc2nc(N[C@@H](C)c3ncc(F)cn3)ncc2Cl)[nH]n1` (10 µM) showed a morphology score of 0.046. The SARS-CoV-2 infection rate in assay [2] is 108% (inactive).

The compound `C[C@@H](O[C@H]1OCCN(Cc2nn[nH]c2CN(C)C)[C@H]1c1ccc(F)cc1)c1cc(C(F)(F)F)cc(C(F)(F)F)c1` (10 µM) came in with a morphology score in assay [1] of 0.43. Further, the SARS-CoV-2 infection rate in assay [2] was 58% (active).

Take `CN(C(=O)Cc1ccccc1)[C@H](CN1CCCC1)c1ccccc1` (10 µM): the morphology score in assay [1] was 0.0751. Besides, the SARS-CoV-2 infection rate in assay [2] is 102% (inactive).

In the case of `CO[C@H]1/C=C/O[C@@]2(C)Oc3c(C)c(O)c4c(O)c(c(/C=N/N5CCN(C6CCCC6)CC5)c(O)c4c3C2=O)NC(=O)/C(C)=C\C=C\[C@H](C)[C@H](O)[C@@H](C)[C@@H](O)[C@@H](C)[C@H](OC(C)=O)[C@@H]1C` [rifapentine] (10 µM), the morphology score in assay [1] was 0.192. Further, the SARS-CoV-2 infection rate in assay [2] was 107% (inactive).

For `Cc1ccc([N+](=O)[O-])cc1O` [2-methyl-5-nitrophenol] (10 µM), in assay [1], the morphology score turned out to be 0.0626. Besides, in assay [2], the SARS-CoV-2 infection rate is 98.5% (inactive).
